Screening results from PubChem BioAssay.
Calb biofilm kill – kills Candida albicans biofilms; hit rate 0.14% among 85,000; AID 834; C. albicans biofilm + clotrimazole, Alamar Blue; inhibition, % at 6 µM;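 active means inhibition above 20%; inactive means inhibition below 20%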;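 further: preformed 24 hr biofilms exposed to compound for 48 hr; 0% = biofilm without compound and 100% = blank killed by clotrimazole plus chlorhexidine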
F-actin modifier – cytoskeleton assembly modification. HUVEC TNFa F-actin phalloidin imaging, high content. AID 836. inhibition, % at 2 µM. hit rate 0.18% among 91,000;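 active means inhibition above the batch mean plus 3 SD and confirmed as a hit by visual image inspection, cut at about 30% in these data, passing the limit was not always enough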
ERa coact inh – blocks coactivator binding to human estrogen receptor alpha | inhibition, % at 25.6 µM | TR-FRET ER-alpha LBD / SRC-1 peptide, estradiol-bound | P03372 | hit rate 1.7% among 86,000 | AID 629; in the data active means inhibition above about 50%;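 further: 0% = receptor plus peptide control and 100% = peptide only without receptor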
Target sequence (P03372 whole entry, looked up, the tested form may be a part): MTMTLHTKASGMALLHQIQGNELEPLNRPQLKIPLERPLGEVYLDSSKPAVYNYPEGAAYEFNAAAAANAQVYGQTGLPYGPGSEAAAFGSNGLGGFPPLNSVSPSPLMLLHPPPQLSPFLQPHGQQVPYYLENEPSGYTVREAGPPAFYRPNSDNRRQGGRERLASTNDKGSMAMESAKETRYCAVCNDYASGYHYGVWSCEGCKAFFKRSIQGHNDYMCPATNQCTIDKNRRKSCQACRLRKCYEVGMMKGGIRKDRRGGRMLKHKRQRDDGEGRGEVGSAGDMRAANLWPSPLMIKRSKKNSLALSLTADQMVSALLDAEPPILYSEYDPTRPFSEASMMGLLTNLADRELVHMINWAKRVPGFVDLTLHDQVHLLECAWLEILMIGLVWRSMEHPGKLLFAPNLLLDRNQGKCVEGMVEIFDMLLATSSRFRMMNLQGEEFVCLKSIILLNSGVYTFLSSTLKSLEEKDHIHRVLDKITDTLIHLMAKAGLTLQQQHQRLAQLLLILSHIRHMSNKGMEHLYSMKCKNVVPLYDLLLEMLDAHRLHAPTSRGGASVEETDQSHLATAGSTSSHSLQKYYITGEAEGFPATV
ERb SRC1 inh – ER-beta (human) coactivator binding inhibition; Q92731; TR-FRET ER-beta LBD / SRC1-Cy5 peptide binding; receptor agonist-loaded with 1 µM estradiol; inhibition, % at 25.6 µM; hit rate 1.3% among 86,000; AID 633;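 active means compounds whose percent inhibition of the receptor-coactivator binding signal exceeds about 50% in the single-dose screen, limit read from the data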;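 further: 0% = receptor plus peptide wells without compound and 100% = peptide-only wells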
E-sel TNF inh – TNF alpha driven E-selectin expression inhibition; HUVEC TNFa-induced E-selectin immunofluorescence, high content; inhibition, % at 2 µM; hit rate 0.71% among 120,000;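 active means inhibition above the batch mean plus 3 SD, and confirmed as a hit on visual image review, cut at about 43% in these data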;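 further: 0% = TNF-stimulated DMSO wells and 100% = unstimulated control wells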
ERa coact pot – enhances coactivator binding to human estrogen receptor alpha. TR-FRET ERalpha-LBD/SRC-Cy5 coactivator binding, 2 h; 100 = basal binding, no effect. coactivator binding (% of control), % at 25.6 µM. hit rate 1.3% among 86,000. AID 639; in the data active means activity above about 200%;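 further: binding measured in presence of low estradiol as agonist stimulus; 0% = peptide alone without receptor and 100% = receptor with peptide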
An asterisk follows results filed as active; [ ] = dose if it differs, or a comment. Most compounds without a hit are left out; they make up all but 2.9% or so of the library.

`Cc1cc(C)n(CCN(C)c2nc3nonc3nc2NC2CC2)n1` gave E-sel TNF inh 2.
CCc1c(C)nc(SCC(=O)c2cccs2)c(C#N)c1C was read as Calb biofilm kill -1, F-actin modifier -8, ERa coact inh 19, ERb SRC1 inh 53*, E-sel TNF inh 12 and ERa coact pot 138.
Screening O=C(COc1ccc2ccccc2c1)NCCNC(=O)COc1ccc2ccccc2c1 returned Calb biofilm kill 4, F-actin modifier 4, ERa coact inh 11, ERb SRC1 inh -4, E-sel TNF inh -3 and ERa coact pot 317*[fluorescence artefact?].
Screening O=c1nc2s/c(=C\c3ccco3)c(=O)n2nc1Cc1ccc(F)cc1 returned Calb biofilm kill 0, F-actin modifier -3, ERa coact inh 96*[fluorescence artefact?], ERb SRC1 inh 88*, E-sel TNF inh 13 and ERa coact pot 4.
For Cn1c(C(=O)NCCN2CCCCCC2)cc2c(=O)n(C)c3ccccc3c21 the results were Calb biofilm kill -1, F-actin modifier -1, ERa coact inh 72*[fluorescence artefact?], ERb SRC1 inh 35 and ERa coact pot 178.
`NC(=O)COc1ccc(C2c3c(oc4ccccc4c3=O)C(=O)N2CC2CCCO2)cc1` (stereo not given) gave Calb biofilm kill 6, F-actin modifier -8, ERa coact inh 70*, ERb SRC1 inh 70*, E-sel TNF inh 5 and ERa coact pot 61.
O=C(c1ccc2ccccc2n1)N1CCN(c2ccccc2O)CC1 was read as Calb biofilm kill 1, F-actin modifier -41, ERa coact inh -5, ERb SRC1 inh 3, E-sel TNF inh -2 and ERa coact pot 99.
CCCc1cc(=O)oc2cc(OCC(=O)Nc3cc(C)on3)ccc12 was read as Calb biofilm kill 1, F-actin modifier -6, ERa coact inh 12, ERb SRC1 inh -3, E-sel TNF inh -13 and ERa coact pot 820*[fluorescence artefact?].
Screening CCc1nc(SCC(=O)N2CCCc3ccccc32)c2oc3ccccc3c2n1 returned Calb biofilm kill 12, F-actin modifier -35, ERa coact inh 5, ERb SRC1 inh 10, E-sel TNF inh 9 and ERa coact pot 134.
For CC(C)C(c1nnnn1Cc1ccc2c(c1)OCO2)N1CCN(c2ccccc2)CC1 (stereo not given) the results were Calb biofilm kill 8, F-actin modifier -14, ERa coact inh 0, ERb SRC1 inh 12, E-sel TNF inh -25 and ERa coact pot 108.
CCOC(=O)c1c(C)[nH]c(C(=O)N/N=C\c2ccccc2Cl)c1C was read as E-sel TNF inh 21.
`COc1ccc(CCn2c(=S)[nH]c3cc(C(=O)NCc4ccco4)ccc3c2=O)cc1OC` gave Calb biofilm kill 1, F-actin modifier -69, ERa coact inh 71*[fluorescence artefact?], ERb SRC1 inh 55*[fluorescence artefact?], E-sel TNF inh inconclusive and ERa coact pot 88.
`O=C(Nc1nnc(-c2ccc3c(c2)CCCC3)o1)c1ccccc1` gave Calb biofilm kill 14, F-actin modifier -2, ERa coact inh 2, ERb SRC1 inh -4 and ERa coact pot 89.
CC(C)c1ccc(N(CC(=O)NCCSC(C)(C)C)S(C)(=O)=O)cc1 was read as Calb biofilm kill 7, F-actin modifier -11, ERa coact inh -3, ERb SRC1 inh 7, E-sel TNF inh -9 and ERa coact pot 101.
Screening Cc1cc(OCC(=O)Nc2nnc(C3CC3)s2)ccc1[N+](=O)[O-] returned E-sel TNF inh -24.
Screening CCCCC(CC)Cn1c2nc3ccccc3nc2c2c(=N)oc(C)nc21 (stereo not given) returned Calb biofilm kill 5, F-actin modifier -21, ERa coact inh 21, ERb SRC1 inh 44, E-sel TNF inh -15 and ERa coact pot 267*[fluorescence artefact?].
`Cn1c(C(=O)N2CCN(c3ccccc3F)CC2)cc2c(=O)n(C)c3ccccc3c21` gave Calb biofilm kill -8, ERa coact inh -6, ERb SRC1 inh -4 and ERa coact pot 97.
Screening CCN(CC)C(=O)CSc1nc2sc3c(c2c(=O)n1-c1ccc(C)cc1)CC(C)(C)SC3 returned Calb biofilm kill 1, F-actin modifier -4, ERa coact inh -17, ERb SRC1 inh -15, E-sel TNF inh -10 and ERa coact pot 246*.
For Cn1c(N2CCCCC2)cc(=O)n(C)c1=O the results were Calb biofilm kill 6, F-actin modifier 34, ERa coact inh -13, ERb SRC1 inh 96*[fluorescence artefact?], E-sel TNF inh -15 and ERa coact pot 104.
Cc1ccc(-n2c(C)cc(/C=c3/sc4nc5ccccc5n4c3=O)c2C)cc1 was read as Calb biofilm kill -2, ERa coact inh 4, ERb SRC1 inh 5, E-sel TNF inh 4 and ERa coact pot 109.
COc1ccc(N2CSC3=C(C#N)C(c4ccc(OC)c(OC)c4)CC(=O)N3C2)c(OC)c1 (stereo not given) was read as Calb biofilm kill 16, F-actin modifier 1, ERa coact inh -6, ERb SRC1 inh 13, E-sel TNF inh -3 and ERa coact pot 81.
Screening CCc1c(C)nc(SCC(N)=O)c(C#N)c1C returned Calb biofilm kill 3, F-actin modifier -7, ERa coact inh 10, ERb SRC1 inh -27 and ERa coact pot 108.
Cc1ccc(C(C)C)c(OCC(O)CN2CCOCC2)c1 (stereo not given) was read as Calb biofilm kill 6, F-actin modifier -9, ERa coact inh -15, ERb SRC1 inh -3 and ERa coact pot 87.
`O=C(Nc1ccccc1-c1ccccc1)C12CC3CC(CC(C3)C1)C2` gave F-actin modifier 4.
`COc1ccc(CNC(=O)c2noc3c2CCCCC3)cc1` gave Calb biofilm kill 5, ERa coact inh -7, ERb SRC1 inh -8, E-sel TNF inh -2 and ERa coact pot 100.
`Cc1cccc2sc(NC(=O)CSCc3ccccc3)nc12` gave Calb biofilm kill 50*, F-actin modifier 9, ERa coact inh -2, ERb SRC1 inh -5 and ERa coact pot 101.
For COc1cccc(-c2cnc(NCc3cc(Cl)ccc3O)n2C)c1 the results were Calb biofilm kill -1, F-actin modifier 15, ERa coact inh -31, ERb SRC1 inh -12, E-sel TNF inh 60* and ERa coact pot 98.
Screening c1ccc(Cn2ncc3c2ncn2c(-c4ccncc4)nnc32)cc1 returned Calb biofilm kill 9, ERa coact inh -7, ERb SRC1 inh -5 and ERa coact pot 110.
`CNC(=O)c1ccccc1NC(=O)c1ccco1` gave Calb biofilm kill 2, F-actin modifier 34*, ERa coact inh 23, ERb SRC1 inh 22, E-sel TNF inh 4 and ERa coact pot 94.
COc1ccc(CC(=O)Nc2cc(C)c3c(=O)oc4ccccc4c3n2)cc1 was read as Calb biofilm kill 18, ERa coact inh 38, ERb SRC1 inh 53*[fluorescence artefact?] and ERa coact pot 243*.
CSc1cccc(NC(=O)CN(c2ccccc2)S(=O)(=O)N(C)C)c1 was read as Calb biofilm kill -4, F-actin modifier -2, ERa coact inh 50*, ERb SRC1 inh 37, E-sel TNF inh 6 and ERa coact pot 61.
`Cc1nc2ccc(S(=O)(=O)NCC(=O)NCc3ccc4c(c3)OCO4)cc2s1` gave Calb biofilm kill 14, F-actin modifier -23, ERa coact inh 6, ERb SRC1 inh 1 and ERa coact pot 97.
For CC(C)c1ccc(S(=O)(=O)c2n[nH]n3c2nc(=O)c2ccccc23)cc1 the results were Calb biofilm kill 3, F-actin modifier -13, ERa coact inh -13, ERb SRC1 inh -18, E-sel TNF inh 16 and ERa coact pot 105.
For Clc1cccc(-c2ccc(/C=N/n3cnnc3)o2)c1Cl the results were Calb biofilm kill 2, F-actin modifier -24, ERa coact inh 51*[fluorescence artefact?], ERb SRC1 inh 31, E-sel TNF inh 26 and ERa coact pot 118.
